Source: PubChem BioAssay (National Center for Advancing Translational Sciences (NCATS))
VP16 counter: Gal4-VP16 reporter inhibition counter-screen; Potency, µM (top dose mostly 53.6 µM), actives largely listed as inhibitors; Drosophila S2 Gal4-VP16 UAS-luciferase, luminescence, 20 h; actives 3.5% (n = 310,000);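 further: Gal4-VP16 expression switched on by copper sulfate through the metallothionein promoter; nearly all actives have a fitted effect of over 50% in size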
RORgamma inh: inhibitors of mouse ROR gamma transcriptional activity | P51450 | Drosophila S2 Gal4-RORgamma UAS-luciferase reporter, 20 h | Potency, µM (titrated, usually from 53.6 µM), most hits filed as inhibitors | actives 5.4% (n = 310,000); further: nearly all actives have a fitted effect of over 60% in size
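Drosophila S2 cells stably expressing Gal4-DBD/mouse RORγ fusion under metallothionein promoter plus UAS-luciferase; compound 1 h, then 700 uM CuSO4 induction for 20 h at ambient temperature; inhibition read as reduced luminescence.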
TRPV1 PAM: enhances activation of the human vanilloid receptor TRPV1; TRPV1-expressing cells, Fluo-8 calcium influx, capsaicin EC20 potentiation; potentiation, % at 8.33 µM; actives 0.02% (n = 320,000); AID 540277; in the data active means potentiation above about 80%; inconclusive means between about 30% and that limit
Target sequence (Q8NER1 whole entry, looked up): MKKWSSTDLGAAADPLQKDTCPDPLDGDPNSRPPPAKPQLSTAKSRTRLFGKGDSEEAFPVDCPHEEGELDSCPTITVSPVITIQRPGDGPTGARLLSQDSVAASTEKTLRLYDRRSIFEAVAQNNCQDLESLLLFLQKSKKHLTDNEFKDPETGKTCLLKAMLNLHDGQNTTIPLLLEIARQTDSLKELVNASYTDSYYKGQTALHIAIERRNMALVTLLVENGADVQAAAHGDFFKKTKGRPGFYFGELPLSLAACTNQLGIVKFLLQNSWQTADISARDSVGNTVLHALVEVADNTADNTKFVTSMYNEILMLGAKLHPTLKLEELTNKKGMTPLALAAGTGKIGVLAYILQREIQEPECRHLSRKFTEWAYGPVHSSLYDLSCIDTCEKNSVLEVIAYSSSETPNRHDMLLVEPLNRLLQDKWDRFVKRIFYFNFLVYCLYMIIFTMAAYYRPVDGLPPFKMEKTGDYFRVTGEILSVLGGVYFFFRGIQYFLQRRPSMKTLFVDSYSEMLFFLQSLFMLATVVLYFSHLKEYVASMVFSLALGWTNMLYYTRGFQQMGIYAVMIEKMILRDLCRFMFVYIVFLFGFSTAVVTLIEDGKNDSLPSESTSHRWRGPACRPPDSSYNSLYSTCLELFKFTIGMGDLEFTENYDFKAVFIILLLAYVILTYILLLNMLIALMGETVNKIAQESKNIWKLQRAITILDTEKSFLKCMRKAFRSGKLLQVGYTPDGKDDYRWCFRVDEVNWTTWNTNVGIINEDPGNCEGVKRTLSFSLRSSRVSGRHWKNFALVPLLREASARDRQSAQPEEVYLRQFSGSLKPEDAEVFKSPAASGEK
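Fluo-8 calcium influx in TRPV1-expressing cells, kinetic read (ex 480/em 520 nm). Compound added and read 3 min for agonist activity, followed by capsaicin at EC20 final and 2 min further read for enhancement.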
uPA generation: blocks generation of uPA at the cell surface | cell surface uPA generation assay, qHTS | Potency, µM (titrated, usually from 38.3 µM), actives largely listed as inhibitors | actives 0.31% (n = 330,000) | AID 540303; active means well fitted inhibition curve with a large enough effect; inconclusive means small, poorly fitted or top-dose-only effect; inactive means no such curve, though single readings can be large or run the other way; tested in mouse RAW 264.7 cells; further: nearly all actives have a fitted effect of over 55% in size
TRPV1 agonist: human TRPV1 agonism; actives 0.19% (n = 320,000); AID 540275; Q8NER1; TRPV1-expressing cells, Fluo-8 calcium influx, agonist mode; activation, % at 8.33 µM; in the data active means activation above about 80%; inconclusive means between about 30% and that limit
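Cells expressing TRPV1 were dye-loaded with Fluo-8 and read kinetically: 10 s baseline, 3 min after compound (agonist portion), then 2 min after EC20 capsaicin (allosteric enhancer portion). Calcium-bound dye fluorescence at 480/520 nm.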
Numbers stand for hits. Only some compounds are listed: those with a hit (about 5.8% of all), similar ones and a draw of the others. Unless noted, the call rests on the fitted dose curve; in most records, active means well fitted curve in the direction sought with a large enough effect; inconclusive means small, poorly fitted or top-dose-only effect, or another doubt; inactive means no such curve, though single readings can be large; an effect the other way counts as inactive or inconclusive.

Screening COc1cc(NC(=O)C(=O)NNC(=O)C2CCCCC2)c(OC)cc1Cl returned VP16 counter inconclusive, RORgamma inh inconclusive, TRPV1 PAM inconclusive, uPA generation inactive and TRPV1 agonist inactive.
For COc1ccc2c(c1)OC[C@H]1[C@H]2N2C(=O)c3cc(Br)ccc3NC(=O)[C@@]2(C)[C@H]1c1ccccc1 the results were TRPV1 PAM inactive, uPA generation inactive and TRPV1 agonist inactive.
`S=C(Nc1ccccc1)N1CCOCCOCCN(C(=S)Nc2ccccc2)CCOCCOCC1` gave VP16 counter inactive, RORgamma inh 18µM and uPA generation inactive.
For COc1ccc(C(=O)Nn2c(C)nc3ccccc3c2=O)cc1 the results were VP16 counter inactive, RORgamma inh inactive, TRPV1 PAM inactive, uPA generation inactive and TRPV1 agonist inactive.
CCOC(=O)c1cnc(-n2nc(C)cc2C)nc1Nc1ccc(O)cc1 was read as VP16 counter inactive, RORgamma inh inactive, TRPV1 PAM inactive, uPA generation inactive and TRPV1 agonist inactive.
`Nc1[nH]c(N=NC(=O)c2ccccc2)c2ccccc12` gave VP16 counter inconclusive, RORgamma inh 8.9µM, TRPV1 PAM inactive, uPA generation inactive and TRPV1 agonist inactive.
Cc1ccc(-n2ncc3c(N4CCCC(C)C4)ncnc32)c(C)c1 (stereo unspecified) was read as VP16 counter inactive, RORgamma inh inactive, TRPV1 PAM inactive, uPA generation inconclusive and TRPV1 agonist inconclusive.
Cc1nn(CC(=O)NN)c(C)c1Br was read as VP16 counter inactive, RORgamma inh inactive, TRPV1 PAM inactive, uPA generation inactive and TRPV1 agonist inactive.
`CCC1CCCCC1` gave VP16 counter inactive and RORgamma inh inactive.
`Cc1cc(C)c(NC(=O)CN(CC(=O)O)CC(=O)O)c(C)c1Br` gave VP16 counter inactive and RORgamma inh inactive.
CCCC[C@@H]1C[C@H]1C(NC(=O)c1cccs1)c1ccc(C(F)(F)F)cc1 (stereo partly specified) was read as VP16 counter inactive and RORgamma inh inactive.
Screening COc1ccc(C2CC(c3ccccc3)Oc3cc(OC)ccc32)cc1 (stereo unspecified) returned VP16 counter inactive and RORgamma inh inactive.
`Cc1ccc(CN2C(=O)C(CC(C)C)Nc3ncnc(N4CCN(c5ccccn5)CC4)c32)cc1` (stereo unspecified) gave TRPV1 PAM inactive, uPA generation inconclusive and TRPV1 agonist 81.
`O=C(NNC(=O)c1cnccn1)c1ccc(Cl)cc1` gave VP16 counter 16µM, RORgamma inh 8.9µM, TRPV1 PAM inactive, uPA generation inactive and TRPV1 agonist inactive.
Screening CCc1ccc(C(=O)CN(C#N)c2nc(C)cc(C)n2)cc1 returned VP16 counter inactive, RORgamma inh 11.2µM, TRPV1 PAM inactive, uPA generation inactive and TRPV1 agonist inactive.
Screening O=C(CCCn1c(=S)[nH]c2cc3c(cc2c1=O)OCO3)N1CCN(c2ccc(Cl)cc2)CC1 returned VP16 counter 5.6µM, RORgamma inh 6.3µM, TRPV1 PAM inactive, uPA generation inactive and TRPV1 agonist inactive.
For CCOc1ccccc1C(=O)NN1C(=O)CCC1=O the results were VP16 counter inconclusive, RORgamma inh 6.3µM, TRPV1 PAM inactive, uPA generation inactive and TRPV1 agonist inactive.
FC(F)Oc1ccc(/C=N/n2c(Cc3ccc(Br)cc3)n[nH]c2=S)cc1 was read as VP16 counter inconclusive, RORgamma inh 8.9µM, TRPV1 PAM inactive, uPA generation inactive and TRPV1 agonist inactive.
Screening Cc1ccccc1NC(=O)Nc1cccs1 returned VP16 counter inactive, RORgamma inh inconclusive, TRPV1 PAM inactive, uPA generation inactive and TRPV1 agonist inactive.
Screening CC(C)CC(CC(C)C)=NNC(=O)c1ccc2c(c1)OCO2 returned VP16 counter inactive, RORgamma inh 12.6µM, TRPV1 PAM inactive, uPA generation inactive and TRPV1 agonist inactive.
`COc1ccc(/C=C2\SC(=S)N(CCCCCC(=O)Nc3cc(C)on3)C2=O)cc1OC` gave VP16 counter inactive, RORgamma inh inactive, TRPV1 PAM inactive, uPA generation inactive and TRPV1 agonist inactive.
